Source: PubChem (several laboratories)
Shown are actives, neighbours in structure and some others; about 1.2% of the full set was active somewhere.
GC-B act: GC-B (human) receptor activation | P20594 | HEK293-GC-B cells, CNP EC30, cGMP TR-FRET; 0% at EC30 CNP, 100% saturating CNP | activation, % at 10 µM | 370,000 tested, 0.11% active | AID 1920062;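 active means activation at 10 µM reaching about 35% in either raw or pattern-adjusted values, limit read from the data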
bovine MsrA act: activates bovine MsrA enzyme; purified bovine MsrA, absorbance read-out; activation, % at 10.6 µM; 360,000 tested, 0.3% active; AID 602163; in the data active means activation above about 7.5%
NPR1 activator: GC-A (human) enzyme activation | P16066 | HEK293 GC-A cells, cGMP TR-FRET, EC30 ANP; 0% at EC30 ANP, 100% saturating ANP | activation, % at 10 µM | 370,000 tested, 0.14% active | AID 1671463; in the data active means activation above about 40%
Target sequence (P16066 whole entry, looked up): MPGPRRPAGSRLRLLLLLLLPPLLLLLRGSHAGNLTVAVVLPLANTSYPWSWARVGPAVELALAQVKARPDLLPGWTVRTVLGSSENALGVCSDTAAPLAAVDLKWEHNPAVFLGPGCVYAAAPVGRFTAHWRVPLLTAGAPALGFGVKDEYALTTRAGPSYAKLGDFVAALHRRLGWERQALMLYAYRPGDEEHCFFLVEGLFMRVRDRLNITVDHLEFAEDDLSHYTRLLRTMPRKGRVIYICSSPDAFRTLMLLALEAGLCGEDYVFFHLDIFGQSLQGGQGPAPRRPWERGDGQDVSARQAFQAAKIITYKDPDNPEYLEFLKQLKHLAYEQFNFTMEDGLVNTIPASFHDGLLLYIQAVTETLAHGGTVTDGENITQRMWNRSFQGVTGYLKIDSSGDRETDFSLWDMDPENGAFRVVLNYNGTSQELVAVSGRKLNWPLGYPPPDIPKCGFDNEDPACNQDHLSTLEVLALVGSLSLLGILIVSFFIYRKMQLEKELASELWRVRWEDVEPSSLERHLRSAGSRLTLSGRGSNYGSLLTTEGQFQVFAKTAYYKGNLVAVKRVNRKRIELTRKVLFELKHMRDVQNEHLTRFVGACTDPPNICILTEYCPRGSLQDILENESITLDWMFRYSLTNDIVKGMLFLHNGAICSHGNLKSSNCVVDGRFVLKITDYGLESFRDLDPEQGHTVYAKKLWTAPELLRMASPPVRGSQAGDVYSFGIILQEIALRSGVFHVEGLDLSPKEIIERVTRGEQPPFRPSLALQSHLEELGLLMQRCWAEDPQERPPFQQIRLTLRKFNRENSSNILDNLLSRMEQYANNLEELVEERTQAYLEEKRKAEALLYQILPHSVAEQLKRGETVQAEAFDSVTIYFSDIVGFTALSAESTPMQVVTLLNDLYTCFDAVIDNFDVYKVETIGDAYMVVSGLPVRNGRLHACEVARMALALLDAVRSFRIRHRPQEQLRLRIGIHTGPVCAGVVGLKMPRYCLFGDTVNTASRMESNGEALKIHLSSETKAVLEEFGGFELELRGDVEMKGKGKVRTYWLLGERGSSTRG
MsrA inhibitor: inhibits bovine methionine sulfoxide reductase A | purified bovine MsrA, absorbance read-out | inhibition, % at 15.5 µM | 360,000 tested, 0.75% active
MsrA inh confirm: confirmation of bovine MsrA inhibitors; shares compounds with MsrA inhibitor; purified bovine MsrA, absorbance read-out; inhibition, % at 15.5 µM; 2,300 tested, 41% active; AID 651822;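 further: coupled to thioredoxin reductase with NADPH and selenocystamine and DMSO as substrate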
Hits are given with their value; n = inactive; x = no result shown. Unless noted, no stated cut-off is given here; in the data, active means inhibition above about 4.5%; inactive means the rest.

SMILES	GC-B act	bovine MsrA act	NPR1 activator	MsrA inhibitor	MsrA inh confirm
Cc1c(C)n(Cc2ccc(-c3ccccc3C(=O)O)cc2)c2ccc(C(=O)N[C@@H](C)c3ccc(Br)cc3)cc12	n	x	n	x	x
O=c1[nH]c(/C=C/c2ccc(Br)cc2)nc2ccccc12	n	n	n	n	x
Cc1nc(N2CCN(Cc3ccc4c(c3)OCO4)CC2)c2oc3ccccc3c2n1	n	n	n	9.9	n
O=C(N/N=C/c1ccc(N2CCOCC2)cc1)c1ccncc1	n	n	n	5.0	5.0
CCN(CC)S(=O)(=O)c1nnc(NC(=O)c2ccco2)s1	n	n	n	6.6	n
Cc1ccccc1-n1ncc2c([N+](=O)[O-])cc([N+](=O)[O-])cc21	n	n	n	5.6	n
C/C(=N\N=C1\NC(=O)CC(C(=O)O)S1)c1cccs1 (configuration not stated)	n	n	n	5.0	n
C/C(CC(C)C)=N/Nc1ccc([N+](=O)[O-])cc1[N+](=O)[O-]	n	n	n	10.9	11.9
COC(=O)[C@]12C[C@H](CC(=O)NCc3ccc(C)o3)C(=O)N(Cc3ccccc3)C1=C[C@H](C(C)C)O[C@@H]2C1CC1	n	x	n	n	x
CCC(=O)Nc1cccc(-c2cc3ccccc3oc2=O)c1	n	n	n	n	x
O=C(N/N=C/c1cccs1)c1ccc(NC(=O)c2ccccc2Cl)cc1	n	n	n	4.8	n
Cc1nc2scc(-c3cccs3)c2c(=O)n1-n1cccc1	n	n	n	15	10
COc1ccc(N/C=C2\CCOC2=O)cc1	n	n	n	5.4	n
CN(C)CCCN1C(=O)c2cccc3c([N+](=O)[O-])ccc(c23)C1=O	n	n	n	18.0	10.3
COc1ccc(/C=C2\N=C(c3ccc(C)cc3)OC2=O)cc1	n	n	n	n	x
O=c1oc2ccccc2c2c1cnc1ccccc12	n	n	n	15.7	15.0
COc1ccc(C=NNC(=O)c2ccccc2NS(=O)(=O)c2cccs2)cc1O	n	n	n	5.1	n
Cc1onc(C(=O)N2CCN(C(c3ccccc3)c3ccccc3)CC2)c1Br	n	x	n	x	x
CCOc1cc(N2CCOCC2)c(OCC)cc1NC(=O)COC(=O)c1cc(C)cc(C)c1	n	n	n	n	x
COc1ccc(C(=O)/C=C/Nc2cc(C)on2)c(OC)c1	n	n	n	7.4	5.5
O=C(CCc1ccccc1)NCCSc1ccccc1	n	n	n	n	x
CCCCOCCCNC(=O)C[C@@H]1C(=O)N(CCc2ccc(Cl)cc2)C2=CCCC[C@]21C(=O)OCC	n	x	n	x	x
COc1cccc(/C=C2\SC(=O)N(CC(=O)NC3CCS(=O)(=O)C3)C2=O)c1 (configuration not stated)	n	n	n	4.8	n
O=[N+]([O-])c1ccc(N=Nc2ncc[nH]2)cc1	n	n	n	n	x
CC(=O)Nc1ccc(NC2=C/C(=N/S(=O)(=O)c3cccs3)c3ccccc3C2=O)cc1	n	n	n	47	44
SMILES	GC-B act	bovine MsrA act	NPR1 activator	MsrA inhibitor	MsrA inh confirm
Cn1cccc1C(=O)N1CCN(S(=O)(=O)c2ccc(Cl)s2)CC1	n	x	n	x	x
O=C(N/N=C/c1ccc(N2CCOCC2)cc1)c1ccccc1NS(=O)(=O)c1cccs1	n	n	n	8.0	7.0
CCN(CCCNC(=O)C1CCC(=O)N1C1CCCC1)c1cccc(C)c1 (configuration not stated)	n	n	n	n	x
COC1=C[C@H](C(=O)NCc2ccccn2)[C@H](C)[C@@H](c2ccccc2)CC1=O	n	x	n	x	x
O=c1cc(-c2ccc(O)cc2)oc2cc(O[C@@H]3O[C@H](CO)[C@@H](O)[C@H](O)[C@H]3O[C@@H]3OC[C@](O)(CO)[C@H]3O)cc(O)c12	n	n	n	5.3	n
COc1ccc(C(=O)OCCN2CCN(C3CN(Cc4cn(Cc5cccc(F)c5)nn4)S(=O)(=O)C3)CC2)cc1OC (configuration not stated)	n	x	n	x	x
CC(=O)N1CCc2cc(S(=O)(=O)NC3CCN(C(=O)C(C)(C)C)CC3)ccc21	n	x	n	x	x
O=C1c2cccc3c([N+](=O)[O-])ccc(c23)C(=O)N1CCc1ccccn1	n	n	n	n	x
Cn1c2c(c(=O)n(C)c1=O)C(C(F)(F)F)(C(F)(F)F)N=C(c1ccccc1Cl)N2	n	n	n	9.1	6.7
NS(=O)(=O)c1cccc(NC(=O)/C=C/c2cccs2)c1	n	n	n	5.1	n
CN1CCC(N[C@@H](Cc2c[nH]c3ccccc23)C(=O)NCCCc2ccccc2)(C(=O)NCCc2c[nH]c3ccccc23)CC1	n	x	n	x	x
O=C(O)c1ccc(N/N=C/c2cccc3nccnc23)cc1	n	n	n	5.3	n
Cc1nc(N2CCN(Cc3ccc(Cl)cc3)CC2)c2oc3ccccc3c2n1	n	n	n	n	x
c1ccc(-c2nnsc2Sc2ccccn2)cc1	n	n	n	5.8	n
Cc1ccccc1N=C1c2ccccc2C(=O)C1[N+](=O)[O-] (configuration not stated)	n	n	n	5.8	n
Cn1nnc2sc3c(c2c1=O)CCCC3	n	n	n	5.0	5.8
O=C(Nc1cccc(F)c1)c1cccc2c1C(=O)N(C1CCCCC1)C2	n	n	n	n	x
Cn1nc(C(C)(C)C)c([N+](=O)[O-])c1C(=O)Nc1ccccc1	n	n	n	n	x
CO[C@H]1C=CO[C@@]2(C)Oc3c(C)c(O)c4c(O)c(c(C=NN5CCN(C)CC5)c(O)c4c3C2=O)NC(=O)C(C)=CC=C[C@H](C)[C@H](O)[C@@H](C)[C@@H](O)[C@@H](C)[C@H](OC(C)=O)[C@@H]1C	n	n	n	5.4	n
COc1ccc(/C=C/C(=O)Nc2c(C(=O)O)[nH]c3ccccc23)cc1OC	n	n	n	5.6	n
COc1ccc(CNC(=O)O[C@H]2CC[C@@]34CCCN3C(=O)CCC[C@H]4[C@H]2C)cc1	n	x	n	x	x
NS(=O)(=O)c1ccc(NC(=S)NNC(=O)c2ccc(Br)o2)cc1	n	n	n	4.9	n
Cc1c(CC(=O)N[C@@H](C)C(=O)O)c(=O)oc2cc3c(cc12)CCC(C)(C)O3	n	n	n	5.3	n
CS(=O)(=O)N1CCC(C(=O)NCC2COc3ccccc3O2)CC1 (configuration not stated)	n	x	n	x	x
COC(=O)[C@]12C[C@H](CC(=O)NCc3cccc4ccccc34)C(=O)N(Cc3ccco3)C1=C[C@H](COCc1ccccc1)O[C@@H]2C	n	x	n	x	x
SMILES	GC-B act	bovine MsrA act	NPR1 activator	MsrA inhibitor	MsrA inh confirm
COc1ccc(/C=N/Nc2cc(C)nc(N3CCOCC3)n2)cc1OC	n	n	n	n	x
O=Nc1c(O)[nH]c2ccc(F)cc12	n	n	n	n	x
CCN=C1NC(c2ccc(Cl)cc2)C(C(=O)OC)=C(C)N1Cc1cccc(C(F)(F)F)c1 (configuration not stated)	n	x	n	n	x
Cc1ccccc1NC(=O)CN1C(=O)CCSc2ccccc21	n	x	n	x	x
Cc1ccccc1-c1nc(CS(=O)CC(=O)NCc2ccccc2)c(C)o1 (configuration not stated)	n	n	n	n	x
CC(C)NC(=O)/C(C#N)=C/c1ccc2c(c1)OCCO2	n	n	n	6.3	n
CCN(CC)c1ccc(/C=N/NS(=O)(=O)c2cccc([N+](=O)[O-])c2)cc1	n	n	n	5.4	n
COc1ccc(C(=O)N/N=C/c2ccc(N3CCOCC3)s2)cc1OC	n	n	n	n	x
Cc1cc(/N=C/C=C2\N(C)c3ccccc3C2(C)C)n(CCC#N)n1	n	n	n	5.4	n
COC(=O)[C@@]12CCCCC3=C1N(CCC3)C(=O)[C@H]2CC(=O)NCc1ccc(OC)c(OC)c1	n	x	n	x	x
